# The list is not random: actives were taken first. Their share in the collection is about 19%.
# KB-V1 cytotox = kills drug-selected multidrug resistant KB-V1 cells; KB-V1 MDR cells viability, CellTiter-Glo, 72 h; Potency, µM (highest dose often 46.1 µM), most hits filed as cytotoxic; actives 3.4% (n = 400,000); AID 1347076; note: nearly all actives have a fitted effect of over 60% in size
#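 qHTS viability screen in drug-selected KB-V1 MDR cells: 72 h compound treatment at 37 degrees C, ATP luminescence end point.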
# DT40 TDP1 CPT = growth inhibition of DT40 Tdp1-/-;hTDP1 cells with camptothecin (screen for TDP1 inhibitors); chicken DT40 Tdp1-/-;hTDP1 cells + 20 nM CPT, ATP luminescence, 48 h; Potency, µM (top dose mostly 46.2 µM), inactives show top-dose activity change, negative = growth inhibition, most hits filed as inhibitors; actives 12% (n = 420,000); note: nearly all actives have a fitted effect of over 55% in size
#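 Cell growth measured by CellTiter-Glo luminescence after a minimum 48 h, 37 C compound exposure with 20 nM CPT in Tdp1-knockout DT40 cells stably expressing hTDP1, seeded 400/well; qHTS titration format.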
# HT1080-NT tox = kills 2HG-producing HT-1080-NT fibrosarcoma cells. HT-1080-NT fibrosarcoma viability, CellTiter-Glo ATP luminescence, 48 h. Potency, µM (titrated, usually from 46.1 µM), without a hit: at the top dose activity, negative = less viability, usual class: cytotoxic. actives 1.6% (n = 360,000);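 note: NT is the 2HG producing partner of a matched IDH1 knockdown line; 0% = DMSO-treated cells and -100% = media-only wells without cells; nearly all actives have a fitted effect of over 55% in size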
#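 Luminescent CellTiter-Glo readout after 48 hours of compound exposure at 37 degrees C defined viability of HT-1080-NT cells. Activity was normalized to DMSO wells and cell-free media wells; concentration-response curves were fitted and assigned curve classes.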
# TDP1 cell noCPT = qHTS for Inhibitors of human tyrosyl-DNA phosphodiesterase 1 (TDP1): qHTS in cells in absence of CPT. actives 15% (n = 420,000). DT40 Tdp1-/- hTDP1 cells, no CPT, ATP luminescence, 48 h. AID 686978, 2013. Potency, µM (highest dose often 46.2 µM), for inactives: top-dose activity change, negative = growth inhibition, most hits filed as inhibitors; note: nearly all actives have a fitted effect of over 55% in size
#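 Chicken DT40 Tdp1-/- cells complemented with human TDP1, screened without camptothecin (DMSO vehicle only), 400 cells/well. Compounds pin-transferred, cells incubated at 37 °C for at least 48 hr. Growth read as ATP-dependent luminescence (CellTiter-Glo, 30 min at RT).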
# HT1080 IDH1KD tx = HT-1080 IDH1 knockdown cell toxicity (counter line) | HT-1080 IDH1 knockdown viability, ATP luminescence, 48 h | actives 2% (n = 360,000) | AID 686971 | Potency, µM (titrated, usually from 46.1 µM), without a hit: top-dose activity, negative = toxicity, usual class: cytotoxic;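 note: 0% = DMSO wells and -100% = cell-free medium wells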
#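 Viability of IDH1-knockdown HT-1080 fibrosarcoma cells was assessed by CellTiter-Glo after 48 h at 37 °C with titrated compound; concentration-effect curves were classified by fit quality and response size.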
# KB-3-1 tox = KB-3-1 parental cell cytotoxicity; KB-3-1 viability, CellTiter-Glo ATP luminescence, 72 h; Potency, µM (series often up to 46.1 µM), usual class: cytotoxic; actives 1.4% (n = 400,000); note: nearly all actives have a fitted effect of over 60% in size
#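 Viability of parental KB-3-1 cells, measured by CellTiter-Glo luminescence, followed a 72 h incubation at 37 °C with pinned compounds in phenol-red-free DMEM containing 10% FBS.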
# Active calls of the source: *; i = inactive; ? = inconclusive; . = no result given; [ ] = dose if it differs, or a comment. Calls come from the whole dose curve; as a rule, active = well fitted curve in the direction sought with a large enough effect; inconclusive = small, poorly fitted or top-dose-only effect, or another doubt; inactive = no such curve, though single readings can be large; an effect the other way counts as inactive or inconclusive. Unless noted, % is set by controls: 0 for no effect and ±100 for the full control effect; potency is the fitted concentration of half-maximal effect.
SMILES,KB-V1 cytotox,DT40 TDP1 CPT,HT1080-NT tox,TDP1 cell noCPT,HT1080 IDH1KD tx,KB-3-1 tox
CN=c1scc(-c2cccs2)n1/N=C/c1ccc(O)c(O)c1O,?,12µM*,-28%,5.8µM*,?,?
COCCNC(=O)C1C(=O)Nc2ccccc2C(=O)N1Cc1ccccc1 (stereo unspecified),i,15%,7%,-5%,16%,i
CC(=O)c1cc(-c2ccc(F)cc2)n(CCC(=O)Nc2nc3c(C)cccc3s2)c1C,i,?,.,13µM*,.,i
Cc1ccc(-c2nnn3c2nc(NCCc2ccccc2)c2ccccc23)cc1,i,2%,.,-23%,.,i
Cn1c(=NC(=O)c2ccc(S(=O)(=O)N3CCCc4ccccc43)cc2)sc2cc(S(C)(=O)=O)ccc21,3.7µM*,-3%,3%,-12%,0%,i
COCCCNCCC(CCC(C)C)c1ccc2c(c1)OCO2 (stereo unspecified),?,?,21µM*,21µM*,15µM*,?
NC(=O)C1(N2CCCCC2)CCN(c2nc(-c3ccccc3)cs2)CC1,i,21µM*,-20%,16µM*,-28%,i
CCC(Sc1nc2cc3c(cc2c(=O)n1CCCC(=O)NCc1ccc2c(c1)OCO2)OCO3)C(=O)NCCCOC (stereo unspecified),.,-4%,.,-16%,.,.
C[C@@H](NC(=O)c1nc[nH]c1C(=O)N[C@@H](Cc1ccccc1)C(=O)OCc1ccccc1)c1ccccc1,i,?,-10%,18µM*,0%,i
Cc1ccc2c(=O)cc(C(=O)Nc3nnc(CC(C)C)s3)oc2c1C,?,23%,.,2%,.,i
COc1ccccc1NC(=S)NC1CCCCCCCCCCC1,i,10µM*,-27%,21µM*,?,?
Cc1ccc(C)c(N2CCN(C(=O)Cn3c(=O)[nH]c4ccsc4c3=O)CC2)c1,21µM*,-10%,1%,-24%,-1%,i
Cc1ccc2oc(-c3ccc(NC(=O)CCC(=O)O)cc3)nc2c1,?,2%,.,3%,.,i
CCCC(=O)C1=C(O)C(C(=O)OC)C(C)(C)CC1=Nc1ccc(Br)cc1 (stereo unspecified),i,?,-2%,23µM*,-12%,i
COc1ccc(N2CCN(C(=O)c3cn(C)c(=O)c4c3c3ccccc3n4C)CC2)cc1,i,?,-15%,15µM*,?,i
Cc1ccc(S(=O)(=O)NCc2ccccc2)cc1C(=O)N1CC(C)CC(C)C1 (stereo unspecified),13µM*,?,8%,18µM*,1%,i
COc1ccccc1/C=C/c1nc(C#N)c(N2CCCCC2)o1,.,-72%,.,16µM*,.,.
O=C(c1cc([N+](=O)[O-])ccc1Cl)N1CCN(c2ccccc2)CC1,i,22%,12%,-18%,4%,i
CCn1c2ccccc2c2cc(/C=N/NC(=O)c3ccccc3C)ccc21,5.2µM*,2.6µM*,15µM*,2.6µM*,21µM*,21µM*
CCCCCC(=O)N1C[C@H](O)[C@@H](n2cc(C3CC3)nn2)C[C@@H]1c1ccc(Cl)cc1,i,6%,-1%,-14%,-8%,i
Cc1cc2nc(NCCCO)n(CC(=O)c3cc(C(C)(C)C)c(O)c(C(C)(C)C)c3)c2cc1C,i,16µM*,-3%,23µM*,-8%,?
CC(C)c1nc2oc3c(NCC4CCCO4)ncnc3c2c2c1CCC2 (stereo unspecified),?,26µM*,-24%,16µM*,-19%,i
CN1C[C@@H]2[C@@H]3C(=O)N(Cc4ccccc4)C(=O)[C@@H]3[C@](Cc3ccccc3)(C1=O)N2C(=O)c1ccc(Cl)c(Cl)c1,?,?,-1%,?,6%,i
O=C1NC[C@H](CCCCN2C[C@H](Cc3ccc(O)cc3)N(CCc3ccc(O)cc3)C(=O)C2=O)N(Cc2ccccc2)C1=O,i,-5%,-1%,-17%,8%,i
CCCC1/C(=N/O)CC(c2ccccc2)NC1c1ccccc1 (stereo unspecified),?,?,?,4.1µM*,?,i
SMILES,KB-V1 cytotox,DT40 TDP1 CPT,HT1080-NT tox,TDP1 cell noCPT,HT1080 IDH1KD tx,KB-3-1 tox
CC(C)Cc1nc2sc3c(=O)[nH]cnc3c2c2c1CCCC2,i,4%,-5%,-7%,0%,?
COC(=O)c1scc(C#N)c1N/N=C(\C#N)S(=O)(=O)c1ccc(Cl)cc1,8.2µM*,4.1µM*,?,4.6µM*,?,?
Nc1ccc(C(=O)O)c(O)c1,i,4%,2%,0%,-1%,?
Cc1noc2nc(C(=O)O)nc(N3CCCCC3)c12,i,?,.,?,.,i
O=[N+]([O-])c1cccc(-c2cc3ccccc3[nH]2)c1,i,-19%,0%,-7%,5%,i
COc1ccc2nc(C)cc(NCCN3CCOCC3)c2c1,i,-3%,3%,-20%,-1%,i
O=C(Nc1ccc2c(c1)OCCO2)C1c2ccccc2OCC(=O)N1CCc1ccccc1 (stereo unspecified),i,-1%,6%,-2%,2%,i
COc1cc(/C=N/N(C)C)cc(Br)c1O,i,-2%,-11%,1%,2%,?
COc1ccc(-c2cc(C(F)(F)F)nc(SCC(=O)NCc3ccc(Cl)cc3)n2)cc1,.,-2%,.,?,.,.
O=C1OC(COCC#Cc2ccccc2)CN1c1ccccc1 (stereo unspecified),i,?,-3%,?,-14%,i
CCCn1c(SCC(=O)NC2CCC(C)CC2)n[nH]c1=O (stereo unspecified),i,-14%,2%[9.24 µM],14%,8%,i
Oc1ccc(/C=N/Nc2ccc3ccccc3c2)c(O)c1,i,-6%,-29%,-12%,-21%,i
Cc1nn(-c2nc(-c3ccc(F)cc3)cc(C(F)(F)F)n2)c(C)c1Cl,?,18µM*,.,18µM*,.,i
CC(=O)Nc1ccc(Nc2nc(-c3sc(C)nc3C)cs2)cc1,i,16µM*,-16%,?,-6%,i
C/C(=N\Nc1cccc([N+](=O)[O-])c1)c1ccccc1O,?,?,?,?,?,i

# From PubChem BioAssay
